Whole data set: some 35,000 sequences, median “fluorescence intensity (a.u.)” near 10,000, cut for the highest 2% near 52,000. The sample as a whole holds a higher share of the highest values than the screen did.

The assay concerns the target T1, OsWOX13 (Oryza sativa, UniProt Q5QMM3 1-267).
T1 sequence: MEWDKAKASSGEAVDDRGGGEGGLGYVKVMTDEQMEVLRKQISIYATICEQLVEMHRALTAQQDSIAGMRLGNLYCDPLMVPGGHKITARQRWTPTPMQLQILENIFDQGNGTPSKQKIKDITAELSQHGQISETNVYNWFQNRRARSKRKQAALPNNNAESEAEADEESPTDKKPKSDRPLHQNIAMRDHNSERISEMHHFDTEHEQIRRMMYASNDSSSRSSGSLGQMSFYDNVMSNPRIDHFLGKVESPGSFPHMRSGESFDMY
Briefly: protein-binding microarray (RPBM); PBS, 2% BSA, 51.3 ng/ul salmon testes DNA, 50 uM zinc acetate, 200 nM TF, 25 C, 1 h; high values mean tight binding. The conditions noted are these: protein: recombinant; tags: N-terminal polyhistidine and DsRed monomer fusion (pET32a); label: CyDye5-dUTP incorporated in the synthesized complementary strand; 3' TTTTT single-stranded linker to array surface; dsDNA, one strand shown. In outline: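 Binding signal here means per-feature fluorescence intensity in arbitrary units. The values were read on an Axon 4000B scanner after a custom Agilent array, double-stranded by primer extension with Cy5-dUTP, was incubated with 200 nM protein at 25 °C for 1 h in PBS with 2% BSA, salmon testes DNA and 50 µM zinc acetate, then washed. The proteins were transcription factors with an N-terminal polyhistidine tag and DsRed, expressed in E. coli BL21-CodonPlus and purified on Ni–NTA.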
For the sequence “CGCTAAAATTAAAAGTTTGATTGAAATTAGAACGATGTAACGGAGTCACCTAGTGCAG”, the binding signal was 30300 fluorescence intensity (a.u.). Under “CTGATTGGCCATGAGTCCAGAGATAGCATTGAACACAGGACGGAGTCACCTAGTGCAG” stands 32400 fluorescence intensity (a.u.); under “GCGTAATTAGGCGGAGAGATTATAGGGAGAGAGATCGCGACGGAGTCACCTAGTGCAG”, 16700 fluorescence intensity (a.u.); under “CCAAATTAAGCCATTAATTAATAAAACAATATCATTAGGACGGAGTCACCTAGTGCAG”, 28900 fluorescence intensity (a.u.). “GTAGTTAATTGTAAACACTGTACTAAGCAGTATACATTTTCGGAGTCACCTAGTGCAG”: the binding signal is 20300 fluorescence intensity (a.u.).

In the case of “AGTTTTACAATAAATTTACTGTTATAAATATACATTTAACCGGAGTCACCTAGTGCAG”, the binding signal was 6140 fluorescence intensity (a.u.).

On to “ATGATTGAATGAATGAAACCCTAGTTTGTTTTGATTTGTACGGAGTCACCTAGTGCAG”, for which the binding signal was 54400 fluorescence intensity (a.u.). As for “CTACTATCAATCGACCAATTCCAATCTCATCGTTACAGGACGGAGTCACCTAGTGCAG”, the binding signal was 4190 fluorescence intensity (a.u.).

For “ATCTGTAATTTATTTTATTATTAGTCTACGCTTAATACTTCGGAGTCACCTAGTGCAG”, the binding signal is 22000 fluorescence intensity (a.u.). As for “AGTTAACATGATTTATGATAATTTTAATGTAAATGGTATACGGAGTCACCTAGTGCAG”, the binding signal was 16700 fluorescence intensity (a.u.). Consider “TTGAGCACTAATTAATCATTAGGTGGCCTAATCAACAGCTCGGAGTCACCTAGTGCAG”, for which the binding signal was 22000 fluorescence intensity (a.u.). Under “AAATTTTGAAATTGTTAATATGATATAAATGAGATATAGCCGGAGTCACCTAGTGCAG” stands 3970 fluorescence intensity (a.u.); under “CTAATTAGTTTTGGTTAGTACTTATAATTTTGTCCTAATGCGGAGTCACCTAGTGCAG”, 15700 fluorescence intensity (a.u.).

On to “ATATAAATTGACTATTAAATATATTGACTATATGTAAATTCGGAGTCACCTAGTGCAG”, for which the binding signal was 25600 fluorescence intensity (a.u.). In the case of “AATTGACAAAGATGAAACACATGTGGACTGGACTACTCGACGGAGTCACCTAGTGCAG”, the binding signal was 3660 fluorescence intensity (a.u.).

Regarding “AATTTACACTTAATTTGCTATTTGCTATACATGTTTTCTACGGAGTCACCTAGTGCAG”, the binding signal is 10800 fluorescence intensity (a.u.). As for “CGCCGTAACAATCAGAACCAATCATGCTCTATGTGTAGTTCGGAGTCACCTAGTGCAG”, the figure is 30300 fluorescence intensity (a.u.). Under “ATATAATTAATTAAAATATTAATTATTATTTGTAAAATGGCGGAGTCACCTAGTGCAG” stands 65500 fluorescence intensity (a.u.). With “GATTAATTTAGAAATTTTGAATTCTATTACATAATGATCACGGAGTCACCTAGTGCAG”, the binding signal is 20600 fluorescence intensity (a.u.).

Take “GATATTAGATTGGCTATAGATGAATTGGAGTTAGTAGTGGCGGAGTCACCTAGTGCAG”: the binding signal was 52700 fluorescence intensity (a.u.). Under “TACGCTATACGCAGTAATTGATATATATAATCTTCATGGTCGGAGTCACCTAGTGCAG” stands 8920 fluorescence intensity (a.u.).

“ACCTTCACTTGATTGCTGGTGGTAGTAGTAGTAGTAGTACCGGAGTCACCTAGTGCAG”: the binding signal is 21700 fluorescence intensity (a.u.).

In the case of “TTAATTGGATTGTTTTGATTCGTTGGAGAAGTTAGGAATACGGAGTCACCTAGTGCAG”, the binding signal is 28600 fluorescence intensity (a.u.). As for “ACGTTATTAATTACTTAGTACTACTATGAGTTAACTATGGCGGAGTCACCTAGTGCAG”, the figure is 18500 fluorescence intensity (a.u.); as for “GACCTTATTTGCATTGATTGACCTTATTTGCATTGATTTTCGGAGTCACCTAGTGCAG”, 19600 fluorescence intensity (a.u.); as for “CCTGTTGATTGGTTAGCCCAGCCCATGATGTAGCCCATGACGGAGTCACCTAGTGCAG”, 38200 fluorescence intensity (a.u.). Consider “TTTAACACAAATGAGAACTTGATCGATTCCTCGTATTGTTCGGAGTCACCTAGTGCAG”, for which the binding signal is 3850 fluorescence intensity (a.u.).

Regarding “TTGGATTAGAATTTAATTTGAAGACGACATCCATTGGATACGGAGTCACCTAGTGCAG”, the binding signal is 28700 fluorescence intensity (a.u.). In the case of “ACGTGATACATCTTGTTCTAGATTTGTTTAATTTAAGCCACGGAGTCACCTAGTGCAG”, the binding signal is 3240 fluorescence intensity (a.u.).

As to “TGTATGATTTATGTATAATTAGAGATATACAATCATATAACGGAGTCACCTAGTGCAG”, the binding signal is 16900 fluorescence intensity (a.u.).

For “GATCAAATTAATAGGTAACCCGCTGGTCAAACCTATGGGTCGGAGTCACCTAGTGCAG”, the binding signal is 18000 fluorescence intensity (a.u.). As for “ATGATTGACAAGATGAATCAGCACGCTGTTGGAAAAGGGACGGAGTCACCTAGTGCAG”, the figure is 55400 fluorescence intensity (a.u.); as for “AGTAGTTAATTGGATTGGGCCGGGCCCACCGGCCCACGGCCGGAGTCACCTAGTGCAG”, 30300 fluorescence intensity (a.u.). As for “TAGATAAATTACCCTAAAATCCTGTAAAACTTCTGCATTTCGGAGTCACCTAGTGCAG”, the figure is 3350 fluorescence intensity (a.u.).

Take “TTTAATTTACAGTTAAATTAACTTAATCTGTAAAAGGGATCGGAGTCACCTAGTGCAG”: the binding signal is 57500 fluorescence intensity (a.u.). In the case of “GACGCGTCGGTGCTGATTGACTCGACGGCCGGCAACGTGGCGGAGTCACCTAGTGCAG”, the binding signal is 22800 fluorescence intensity (a.u.).

Regarding “CAAATGATGGAGGTTTCAAATTATACTGTACTTCAGCCATCGGAGTCACCTAGTGCAG”, the binding signal is 7400 fluorescence intensity (a.u.). Under “TCATAACTATTTTAATTGACATACAAACAATGAGGCGGCACGGAGTCACCTAGTGCAG” stands 58300 fluorescence intensity (a.u.); under “ACCATTAATAGATTGAGAGCGAATGAATTGGTGCCACGTGCGGAGTCACCTAGTGCAG”, 55000 fluorescence intensity (a.u.); under “GTAATTAATTACTTGATTAACAATTAAATAATAATAGTTACGGAGTCACCTAGTGCAG”, 33200 fluorescence intensity (a.u.). With “GATTAATGATTAATTAATAATATGTTAATGAGTTTTATCCCGGAGTCACCTAGTGCAG”, the binding signal is 52500 fluorescence intensity (a.u.). Under “TATCTGATGAGAGCAGATTGCCACACATCACAGCATGCAGCGGAGTCACCTAGTGCAG” stands 10300 fluorescence intensity (a.u.).

“GAATGGTCCAACAAGGAGACTGAGGAATGGTCAACACATTCGGAGTCACCTAGTGCAG”: the binding signal was 59700 fluorescence intensity (a.u.).

As for “TTAATTGATTGATTGATTGATTAATCCGTTGTGAATCTAACGGAGTCACCTAGTGCAG”, the binding signal is 61500 fluorescence intensity (a.u.). As for “TTCTATGATTGATTGGTCGATAGGAAGACATATAACAGCGCGGAGTCACCTAGTGCAG”, the figure is 65500 fluorescence intensity (a.u.); as for “ACCCTAATTCTCCTAATCTCTTAGGAAATATGGAAGAAGCCGGAGTCACCTAGTGCAG”, 3170 fluorescence intensity (a.u.); as for “TCTAATTAATTTGTCATTAGCAAATGTTTATTGTAGCATCCGGAGTCACCTAGTGCAG”, 58400 fluorescence intensity (a.u.). Regarding “TTCGTGCCTTTTGTTTGATAATTTCTTCATGCTATCTTTTCGGAGTCACCTAGTGCAG”, the binding signal was 3660 fluorescence intensity (a.u.).

Take “ATAATTGATTCAACCTCGTTCTTAATTTGATACATCCTTCCGGAGTCACCTAGTGCAG”: the binding signal is 32300 fluorescence intensity (a.u.).

With “ATTGGTCCATTAGCACGTGATTAATTAAGTATTTGCTATTCGGAGTCACCTAGTGCAG”, the binding signal is 11200 fluorescence intensity (a.u.). As for “AATAAAACTTACATGAGTTAATTGAGTGAGAAATTAATTCCGGAGTCACCTAGTGCAG”, the figure is 4550 fluorescence intensity (a.u.). For “TTAACATGTAATCAATTAAATACTAATTATTATAAACGTGCGGAGTCACCTAGTGCAG”, the binding signal is 53100 fluorescence intensity (a.u.).

For the sequence “TGTTTGATTATGTTCAATCATTGCAAATCATGTCATCTGTCGGAGTCACCTAGTGCAG”, the binding signal is 45900 fluorescence intensity (a.u.). With “TCTGATTGAACGAGTTTACAGATTGAGAAAGCACGCGTCACGGAGTCACCTAGTGCAG”, the binding signal was 53800 fluorescence intensity (a.u.). As for “TGGAATTGATTATGATGCTGTTTCCTTCATGGGAGCTCTACGGAGTCACCTAGTGCAG”, the figure is 31900 fluorescence intensity (a.u.); as for “AATGATTGAAGGATATCCATTTGAATGATGGTATGCTTTACGGAGTCACCTAGTGCAG”, 43000 fluorescence intensity (a.u.). Consider “TCTAATTAATCCATGATTAGCCTATGTGATGCTACAGTAACGGAGTCACCTAGTGCAG”, for which the binding signal was 25100 fluorescence intensity (a.u.). Under “TTGGAAGTTTGATTGAAATTGGAACGATGTGACGGGAAAGCGGAGTCACCTAGTGCAG” stands 23300 fluorescence intensity (a.u.); under “TATATAATTTATTTAATTGGATTTACCAGTTTAAGGGGTTCGGAGTCACCTAGTGCAG”, 54300 fluorescence intensity (a.u.). Under “CTCCCGTGCAGTTGCCAGTTGATTGGTTCAGCGTGGCTGCCGGAGTCACCTAGTGCAG” stands 9720 fluorescence intensity (a.u.); under “CATAATTAGCGGTTGATTACTGTAGCATCACTGTAACAAACGGAGTCACCTAGTGCAG”, 29600 fluorescence intensity (a.u.). As for “TTATTTGACACAATGCGATTGAATTGGGGTGCAGGAGTATCGGAGTCACCTAGTGCAG”, the figure is 6780 fluorescence intensity (a.u.); as for “ATCAATCTCAATGGTTAAATGATTGATCTATCATAATTCACGGAGTCACCTAGTGCAG”, 22100 fluorescence intensity (a.u.).

On to “TGGATTTGTATGTCTTAATTGAAGTTAGGCTATAAATTTGCGGAGTCACCTAGTGCAG”, for which the binding signal was 10300 fluorescence intensity (a.u.).

The record behind these values is paper PMC7819943, “Rice protein-binding microarrays: a tool to detect cis-acting elements near promoter regions in rice”.
